Results reported in PubChem BioAssay AID588453 (National Center for Advancing Translational Sciences (NCATS), 2011).
Among all 390,000 compounds or so, about 4,000 (1%) were called active. Inconclusive results (about 4%) are left out. Calls follow the shape of the dose curve; as a rule, active = well fitted inhibition curve with a large enough effect; inconclusive = small, poorly fitted or top-dose-only effect; inactive = no such curve, though single readings can be large or run the other way. Only a selection was taken, and actives are over-represented in it overall.

Biological target: Thioredoxin reductase 1, cytoplasmic (Rattus norvegicus) (UniProt O89049)
Assay: qHTS Assay for Inhibitors of Mammalian Selenoprotein Thioredoxin Reductase 1 (TrxR1): qHTS; also: nearly all actives have a fitted effect of over 65% in size
Details: recombinant rTrxR1, NADPH fluorescence consumption, selenite substrate; series mostly up to 114 µM; activity change, negative = inhibition: at the top concentration
How it was run: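 Rat TrxR1 (90 nM in the dispensed reagent) was pre-reduced with 400 uM NADPH for 5 min at room temperature, then incubated with compound for 15 min. After 400 uM selenite was added, NADPH fluorescence (Ex 340/Em 450 nm) was followed for 8 min.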
% is scaled to controls: 0 for no effect and ±100 for the full control effect; potency is read from the fitted curve at half-maximal effect.

Chain of Thioredoxin reductase 1, cytoplasmic (Rattus norvegicus) (O89049 whole entry, looked up): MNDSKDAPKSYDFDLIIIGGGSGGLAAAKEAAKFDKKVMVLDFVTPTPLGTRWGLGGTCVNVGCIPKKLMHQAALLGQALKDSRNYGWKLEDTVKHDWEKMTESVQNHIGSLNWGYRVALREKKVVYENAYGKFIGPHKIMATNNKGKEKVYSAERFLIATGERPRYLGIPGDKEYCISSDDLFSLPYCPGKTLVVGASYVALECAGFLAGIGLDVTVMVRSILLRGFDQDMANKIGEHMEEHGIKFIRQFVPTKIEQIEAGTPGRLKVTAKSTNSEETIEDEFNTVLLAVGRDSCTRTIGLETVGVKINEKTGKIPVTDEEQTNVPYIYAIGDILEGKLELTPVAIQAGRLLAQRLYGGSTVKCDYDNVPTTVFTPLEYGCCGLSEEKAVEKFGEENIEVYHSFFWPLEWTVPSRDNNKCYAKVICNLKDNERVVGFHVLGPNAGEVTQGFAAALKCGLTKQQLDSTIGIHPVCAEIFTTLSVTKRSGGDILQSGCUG

Activity change, negative = inhibition, inactive:
CCOc1ccccc1NC(=O)C1CCCN(S(=O)(=O)c2cn(C)cn2)C1 (centres undefined) 13.5% [at 57.1 µM]
CCN1CCN(c2ccc(/C=C/c3ccnc4ccccc34)cc2)CC1 14.8%
COc1ccccc1NC(=O)c1cc(C2CC2)nc2c1c(C)nn2-c1ccc(C)cc1 8.82%
COc1ccc(-c2nc(CN3CCN(c4ncccn4)CC3)c(C)o2)cc1C 24.7% [at 57.1 µM]
O=C(Cn1c[n+](CC(=O)c2ccc([N+](=O)[O-])cc2)cn1)c1ccc([N+](=O)[O-])cc1 -30.7%
CC(C)[C@@H](NC(=O)OC(C)(C)C)C(=O)NCC1CCC(C(=O)N[C@@H](Cc2ccccc2)C(=O)O)CC1 (some centres undefined) 17.4% [at 57.1 µM]
CCc1ccc2oc(-c3ccc(C)c(NC(=O)/C=C/c4ccco4)c3)nc2c1 -24.3%
COc1cc2nc(N3CCCN(C)CC3)nc(NC(C)C)c2cc1OC -9.03%
O=C(NCC(c1cccnc1)N1CCc2ccccc21)c1cccc(C(F)(F)F)c1 (centres undefined) -5.37%
COc1ccc(CNC(=O)CC2Oc3ccc(C)cc3NC2=O)cc1 (centres undefined) 5.11%
COc1cc(OC)cc(C(=O)NCCc2csc3nc(-c4ccccc4F)nn23)c1 6.74% [at 57.1 µM]
COc1ccc(CN2CCNC(=O)C2CC(=O)N(C)Cc2ccccn2)cc1OC (centres undefined) -4.61% [at 57.1 µM]
COc1cccc(CNC(=O)C(=O)NCC(c2cccs2)S(=O)(=O)c2ccccc2)c1 (centres undefined) 14.7% [at 57.1 µM]
CCN(CC(=O)Nc1ccccc1OC)C(=O)Cn1cnc2ccccc2c1=O 5.31% [at 57.1 µM]
Cn1c(SCC(=O)Nc2cccc(NC(=O)c3cccs3)c2)nnc1-c1ccncc1 11.5% [at 57.1 µM]
COc1ccccc1N1CCN(C(=O)C2CCN(S(=O)(=O)c3c(C)noc3/C=C/c3ccc(C)cc3)CC2)CC1 7.91% [at 57.1 µM]
CC1=C(C(=O)OCC2CCCCC2)C(c2c(F)cccc2Cl)CC(=O)N1 (centres undefined) 5.66%
CS(=O)c1ccc(/C=C2\C=Cc3ccccc32)cc1 (centres undefined) -8.61%
Cc1ccc(Cl)cc1N(C)C(=O)C1CCCN(c2ncnc3onc(-c4ccc(F)cc4)c23)C1 (centres undefined) 19.6%
Cc1nn(CC(=O)O)c(=O)c2cc3cc(F)ccc3n12 18.2%
CC(C)CCN(C(=O)Nc1ccc(Cl)c(Cl)c1)C(C)c1cccs1 (centres undefined) 28.6% [at 57.1 µM]
COc1cc(Cl)c(C)cc1NC(=O)CSc1nnc(CN2CCCC2)o1 33.7%
COc1ccc(C(=O)C2CCCN(S(=O)(=O)c3cccc(C)c3)C2)c(C)c1 (centres undefined) 20.3%
Cc1cccc(NC(=O)C2CCN(S(=O)(=O)c3c(C)noc3/C=C/c3ccco3)CC2)c1 -7.03%
O=C(CSc1ccc(-c2ccco2)nn1)NCc1ccc2c(c1)OCO2 -71.2%
COc1ccc(CCNC(=O)c2nn(C)c3c2CSc2ccccc2-3)cc1OC 9.84%
COc1cc(NC(=O)c2nc3ccccc3nc2C)cc(OC)c1OC -3.78%
C[n+]1ccccc1C1CCCC/C1=N\Nc1ccc([N+](=O)[O-])cc1[N+](=O)[O-] (centres undefined) -2.33%
COc1ccc(-c2c3c(=O)n(C)c(=O)n(C)c3c3c(C)nc4ccccc4n23)cc1 33.4%
Cc1nn2c3cc(N4CCOCC4)ccc3nc2c2ccccc12 -2.61%
COc1cccc(C(=O)NC(=O)Nc2ccc(-c3cc(C(F)(F)F)nn3-c3ccccc3)cc2)c1 -9.56%
CCOc1cccc(NC(=O)CSc2ncc(-c3ccc(Cl)cc3)[nH]2)c1 3.45%
COc1ccc(NC(=O)C(c2ccccc2)N2Cc3ccccc3C2=O)cc1 (centres undefined) 31.3% [at 57.1 µM]
CC1CCN(C(=O)Cn2c(=O)n(-c3ccc(Cl)cc3)c(=O)c3c4c(sc32)CCC4)CC1 21%
Cc1nc2sc(C)c(C)n2c(=O)c1S(=O)(=O)NCCc1ccc(Cl)cc1 17.8%
CN1CCN(c2oc(-c3ccc(COc4ccc(Cl)cc4)o3)nc2C#N)CC1 17.5%
Cc1cccc(NC(=O)COC(=O)c2ccccc2OCc2cccc(Br)c2)c1 11.2%
Cn1c(SCC(=O)Nc2ccc(N3CCOCC3)cc2)nnc1C(F)(F)F 15.9%
C=C1C=C(C)n2ncc(C(=O)Nc3ccccc3O)c2N1 8.78%
CC1(C)N=C(SCc2ccccc2Cl)c2ccccc2N1 14.5%
COc1ccc(N2C(=O)CSC23C(=O)N(Cc2cccc(F)c2)c2ccccc23)cc1Cl (centres undefined) 17.9%
CCCCNc1ccc(-c2nc(-c3ccncc3)no2)cc1[N+](=O)[O-] -3.02%
Cc1ccccc1OCCC(=O)OCC(=O)NC(C)c1ccccc1 (centres undefined) -7.06%
O=C(CSc1nc2ccccc2nc1Cc1ccccc1)N1CCCCC1 2.16% [at 57.1 µM]
CC1(C)C(=O)Nc2ccccc2N1C(=O)COC(=O)Cn1cnc2ccccc2c1=O 10.6%
COc1cccc(C(=O)Oc2cc(C)[nH]c(=O)c2[N+](=O)[O-])c1 -8.17%
Cc1oc(-c2ccccc2)nc1Cn1c(SCc2cccc(C(F)(F)F)c2)nc2cccnc21 12.9%
O=C(CSc1oc(-c2ccc(F)cc2)nc1S(=O)(=O)c1ccc(Br)cc1)NC1CCCCC1 18.8%
CC(/C=C/c1ccccc1)=N\NC(=O)C1CC1(C)c1ccccc1 (centres undefined) 12.3%
CCC1CCCCN1S(=O)(=O)c1ccc(NC(=O)c2cc(=O)c3ccccc3o2)cc1 (centres undefined) 16.9%
Cc1ccc(Cl)cc1NC(=O)CSc1nccn1C 30% [at 57.1 µM]
CN(C)c1ccc(/C=C/c2sc3ccccc3[n+]2C)cc1 -0.933%
Cc1nn(C)c2c1c(C(F)(F)F)cc(=O)n2C(C)C(=O)NCc1ccc(Cl)cc1 (centres undefined) 2.18% [at 57.1 µM]
CC(=O)NC(CC(=O)Nc1nc(-c2ccccc2)c(C(C)=O)s1)c1ccccc1 (centres undefined) 24.1%
Cc1ccc(Cl)cc1NC(=O)CCC(=O)N1CC(C)Sc2ccccc21 (centres undefined) 1.51%
CCOC(=O)c1c(C)oc2nc(C)nc(Nc3ccc(CC)cc3)c12 38.5%
Cc1ccc(-c2cc(C(=O)NN)n[nH]2)o1 5.28% [at 57.1 µM]
Cc1c(NC(=O)Cc2ccccc2)cccc1-c1nc2cccnc2s1 22.3%
CCOc1ccc(NC(=O)CN(Cc2ccccc2)S(=O)(=O)c2ccc(Cl)cc2)cc1 4.4%
Cc1ccc(-c2nnc(SCC(=O)NCc3ccccc3)nc2-c2ccc(C)cc2)cc1 20.8% [at 57.1 µM]
Cc1ccc(NS(=O)(=O)c2ccc3c(c2)CC(=O)N3)cc1Cl 9.35%
COc1ccc(-c2nc(CS(=O)CC(=O)NCc3cccnc3)c(C)o2)cc1OC (centres undefined) -62%
C(=Nc1ccc(/C=C/c2ccnc3ccccc23)cc1)Nc1ccc(/C=C/c2ccnc3ccccc23)cc1 -1.09%
Cc1ccc(C(=O)NC(=S)Nc2ccc3[nH]c(=O)[nH]c3c2)cc1C 2.89% [at 57.1 µM]
Cc1cccc(-n2ccnc2SCC(=O)Nc2cc(C(F)(F)F)ccc2Cl)c1 24.2% [at 57.1 µM]
COc1ccc(N2CCN(C(=O)CSCc3nc(-c4ccccc4Cl)oc3C)CC2)cc1 7.44%
Fc1cccc(-n2ncc3c2ncn2nc(-c4ccccc4Cl)nc32)c1 34.7%
CCOc1ccc(CNC(=O)c2ccc3nc(CC)c(CC)nc3c2)cc1OC 15.6% [at 57.1 µM]
O=C(NCCCN1CCN(c2cccc(Cl)c2)CC1)c1nnc(Cc2ccc(F)cc2Cl)o1 -1.33%
Cc1ccc(C(=O)CC2(O)C(=O)N(CCc3ccccc3)c3ccc(Br)cc32)cc1 (centres undefined) 15.4%
CC(C)N(C(=O)CN1CCN(S(=O)(=O)c2ccc(Br)s2)CC1)C(C)C -0.117%
O=C(Nc1ccccc1Cl)N1CCC(CN2CCCCC2)CC1 24.2% [at 57.1 µM]
Cc1ccc2ccc3c(c2n1)NS(=O)(=O)c1ccccc1-3 -6.92%
O=C(Nc1ccc2nc(SCC(=O)N3CCCc4ccccc43)sc2c1)c1ccc(Cl)cc1 38.1%
OC(Cc1ccc2ccccc2n1)c1ccc(Cl)c(Cl)c1 (centres undefined) 24.6% [at 0.0914 µM]
Cc1cccc(C(=O)Nc2ccc(S(=O)(=O)N3CCCCC3c3cccnc3)cc2)c1 (centres undefined) 20.3% [at 57.1 µM]
CC1(C)CC(=O)c2cc(C(=O)NCc3ccccc3)c(=O)[nH]c2C1 8.76%
Cc1cccc(C2CC(=O)Oc3c2c(=O)n(C)c2ccccc32)c1 (centres undefined) -4.1%
C#CC(C)(CC)NC(=O)Cn1nnc(-c2ccc(OCc3c(F)cccc3Cl)cc2)n1 (centres undefined) 28.4%

Potency, active:
CCOC(=O)C(=Cc1ccccc1OC)C(=O)OCC 44.7 µM
Cc1cc2[nH]ncc2cc1NC(=S)NC(=O)c1ccccc1 7.08 µM
O=S(=O)(c1ccccc1)c1nc(Cc2ccccc2)oc1N1CCOCC1 1.58 µM
O=C(CSc1ccc(-c2ccco2)nn1)Nc1cccc(F)c1 25.1 µM
Cc1cccc2sc(N(CCCN(C)C)C(=O)CCS(=O)(=O)c3ccccc3)nc12 15.8 µM
COc1cc(Cl)c(C)cc1NC(=O)CSc1nnc(-c2ccco2)n1CC(C)C 12.6 µM
O=c1[nH]c2ccccc2n2c(-c3ccccc3)nnc12 0.708 µM
C[C@H](CO)N1C[C@H](C)[C@H](CN(C)C(=O)Nc2ccc(C(F)(F)F)cc2)Oc2c(NC(=O)c3ccncc3)cccc2C1=O 56.2 µM
CCOC(=O)c1cnc2[nH]c3ccccc3n2c1=O 44.7 µM
Cc1cccc(NC(=O)CN2CCCN(S(=O)(=O)c3ccc(Br)s3)CC2)c1 12.6 µM
CCOc1ccc(N2C(=O)CC(N(O)c3ccccc3)C2=O)cc1 (centres undefined) 12.6 µM
CCOc1ccc(C(=O)CCN2CCOCC2)cc1 3.16 µM
O=C(CSc1nnc(-c2cccnc2)n1Cc1ccco1)c1ccc(Cl)c(Cl)c1 44.7 µM
Cc1cccc(-n2ncc(Cl)c(Cl)c2=O)c1 44.7 µM
C/C(=N/Nc1nc(-c2ccccc2)c(CC(=O)O)s1)c1ccccc1 5.62 µM
C=CC(=O)Nc1ccc(Nc2ccnc(Nc3ccc(N4CCN(C)CC4)cc3)n2)cc1 12.6 µM
CN(C)/C=C1/Nc2ccccc2C1=O 35.5 µM
CN(C(=O)CC1C(=O)NCCN1Cc1ccc2ccccc2c1)C1CCOCC1 (centres undefined) 39.8 µM
CCCCC(O)(CCCC)C(=O)NN(C(=O)CCl)c1ccccc1 10 µM
O=C(Nc1nc(-c2ccco2)c(-c2ccco2)s1)c1ccco1 28.2 µM
